From PubChem BioAssay AID493169 (National Center for Advancing Translational Sciences (NCATS), 2011)
Inconclusive results are not listed. A call without a number means that no potency is given here. Calls of active or inactive are those of the source. The call rests on the fitted dose curve; in most records, active means well fitted inhibition curve with a large enough effect; inconclusive means small, poorly fitted or top-dose-only effect; inactive means flat fitted curve, though single readings scatter.

Assay: CHOP2 Reporter Counterscreen Assay for Inhibitors of Ubiquitin-specific Protease USP2a;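 further: activated enterokinase alone at 50 pM in a cell-free format rather than USP2a or CHOP2; nearly all actives have a fitted effect of over 55% in size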
Conditions: purified enterokinase, fluorogenic substrate, 485/531 nm; series mostly up to 38.3 µM
How it was run: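 Cell-free counterscreen with pre-activated enterokinase alone (50 pM final) in 20mM Tris-HCl pH 8.0, 2mM CaCl2, 2mM beta-mercaptoethanol, 0.05% CHAPS; compound preincubation 30 min RT, reporter substrate 25nM final, fluorescence read after 10 min (Ex 485/Em 531).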
Potency means the concentration at half of the fitted maximal effect.

Row | Structure (SMILES) | Potency
1 | COc1c(/C=C2\SC(=Nc3ccccc3Cl)NC2=O)cccc1[N+](=O)[O-] | inactive
2 | C=CC[C@H](CC(=O)OC(C)(C)C)C(=O)OC[C@@H]1CCCN1C(=O)[C@H](CC=C)CC(=O)N[C@H](CO)Cc1ccccc1 | inactive
3 | CC1=NC(C(F)(F)F)(C(F)(F)F)C2=C(CC(C)(C)CC2=O)N1Cc1ccco1 | inactive
4 | Nn1c(Nc2ccccc2)nc2ccccc2c1=O | inactive
5 | COc1cccc(-c2csc3nnc(SCC(=O)NCc4cccs4)n23)c1 | inactive
6 | O=C1OC[C@@H]2CCCN2C(=O)[C@@H](CC(=O)N(CCO)Cc2ccccc2)C/C=C\C[C@@H]1Cc1ccc(F)cc1 | inactive
7 | COc1ccc(C(=O)CSc2nnc(-c3ccco3)c(-c3ccco3)n2)cc1 | 6.31 µM (active)
8 | CCC(=O)Nc1c2c(nn1-c1ccc(F)cc1)CS(=O)C2 (stereo not given) | inactive
9 | CC(C(=O)Nc1ccc(C(=O)O)c(O)c1)N1C(=O)/C(=C\c2ccco2)SC1=S (stereo not given) | 7.94 µM (active)
10 | Cc1cc(C(=O)CSc2nnc(Nc3ccccc3F)s2)c(C)n1CC1CCCO1 (stereo not given) | inactive
11 | Cc1c(NC(=O)c2ccc(COc3ccc4ccccc4c3)o2)c(=O)n(-c2ccccc2)n1C | inactive
12 | Cc1ccc2[nH]c3c(c2c1)CN(C(=O)CN1CCSCC1)CC3 | inactive
13 | Cn1c(SCc2nc3ccccc3s2)nnc1-c1cccs1 | inactive
14 | CC1(C)CC(=O)C2=C(C1)NCN(CCCN1CCOCC1)C2 | inactive
15 | CNC(=O)NC(=O)CSc1ccc(NC(C)=O)cc1 | inactive
16 | Cc1ccc(S(=O)(=O)Nc2cc(C)c(O)c(S(=O)(=O)c3ccc(C)cc3)c2)cc1 | inactive
17 | O=C(CCn1c(=O)c2ccccc2n(Cc2ccccc2)c1=O)NCc1ccc2c(c1)OCO2 | inactive
18 | O=C1NC(=Nc2ccc3ccccc3c2)S/C1=C/c1ccco1 | 10 µM (active)
19 | CC1CCN(c2ccc3c(c2)S(=O)(=O)c2cccc(C(=O)NC4CC4)c2C3=O)CC1 | inactive
20 | O/N=C/c1ccccc1OCc1ccccc1F | inactive

Row | Structure (SMILES) | Potency
21 | NS(=O)(=O)c1ccc(NC(=O)CN2CCCCC2)cc1 | inactive
22 | COc1ccc(-n2c(O)c(/C=N/n3cnnc3)c3ccccc3c2=O)cc1 | inactive
23 | C=CC[C@H](CC(=O)N[C@H](CO)Cc1ccccc1)C(=O)N[C@@H](COC(=O)[C@@H](CC=C)CC(=O)OC(C)(C)C)Cc1c[nH]c2ccccc12 | inactive
24 | Cn1c(=O)c2c(nc(CN3CCN(C(=O)c4ccco4)CC3)n2CCCc2ccccc2)n(C)c1=O | inactive
25 | CN1CCN(Cc2c(O)ccc3c(=O)c(Oc4ccccc4Cl)c(C(F)(F)F)oc23)CC1 | inactive
26 | CC(C)C(=O)Nc1ccc(C(=O)N2CCCCCC2)cc1 | inactive
27 | CSCCC(NC(=O)c1cc(C(C)(C)C)oc1C)C(=O)O (stereo not given) | inactive
28 | COc1ccc(O)c(-c2cc(-c3ccc(F)cc3)n[nH]2)c1 | inactive
29 | CCC(C)NC(=O)CSC1=Nc2ccccc2C2=NC(c3ccccc3)C(=O)N12 (stereo not given) | inactive
30 | CCCCOC1(c2ccccc2)NC(=S)NN=C1c1ccccc1 (stereo not given) | inactive
31 | Cc1cccc(NCc2nc(-c3ccccc3)no2)c1 | inactive
32 | N=C1C(c2nc3ccccc3c(=O)[nH]2)=C(O)CN1CCc1ccccc1 | inactive
33 | O=C1c2ccccc2CCC12N=NCC2c1ccc(Br)cc1 (stereo not given) | inactive
34 | Cc1cc(C)cc(OCC(=O)Nc2ccc(N3CCCC3)cc2)c1 | 10 µM (active)
35 | C=CCn1c(N)c(C(=O)NCc2cccnc2)sc1=S | inactive
36 | Cc1cccc(-c2nnc3n2N=C(c2ccc(Br)cc2)CS3)c1 | inactive
37 | COc1cc(OC)cc(-c2c(C#Cc3ccsc3)c3cc(-c4ccc(OC)c(OC)c4)ccc3n2C)c1 | inactive
38 | Cc1cc(NC(=O)COC(=O)CCCOc2ccc(Cl)cc2C)no1 | inactive
39 | Cc1ccc(NC(=O)CS(=O)CC(=O)Nc2ccc(N3CCOCC3)cc2)cc1Cl (stereo not given) | inactive
40 | CCCCCCCCCC[N+](C)(C)CC/C=C1/c2ccccc2Sc2ccc(Cl)cc21 | 7.94 µM (active)
